PubChem BioAssay AID1224864 (Chung Lab, Department of Pediatrics, Emory University, 2016)
Several values for one entry are separate records, joined by “and”; a condition that tells them apart may be missing. Equal entries are not always repeated. In all, about 2,000 compounds went through this assay and about 20 (1%) were called active. The rule behind the calls is not given here. The sample as a whole holds a higher share of actives than the screen did. Residues, ends and D or L forms follow the SMILES beside them.

Each compound was assayed against Cystic fibrosis transmembrane conductance regulator (Homo sapiens) (UniProt P13569) (assay: correctors of F508del-CFTR surface localization, primary screen, imaging, HeLa, high-content microscopy, immunofluorescence (AID 1224864;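 note: HeLa cells stably expressing F508del-CFTR stained with 3G11 antibody against NBD1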;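 for Plasma membrane CFTR intensity: mean immunofluorescence in a thin cell-margin band taken as plasma membrane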)). Details: PM immunofluorescence imaging, 24 h, at 10 µM, stronger effect = higher value, relative to vehicle wells set at 100; total CFTR intensity: measured here: total cellular F508del-CFTR signal.
Cystic fibrosis transmembrane conductance regulator (Homo sapiens), sequence (P13569 whole entry, looked up, stated change not applied): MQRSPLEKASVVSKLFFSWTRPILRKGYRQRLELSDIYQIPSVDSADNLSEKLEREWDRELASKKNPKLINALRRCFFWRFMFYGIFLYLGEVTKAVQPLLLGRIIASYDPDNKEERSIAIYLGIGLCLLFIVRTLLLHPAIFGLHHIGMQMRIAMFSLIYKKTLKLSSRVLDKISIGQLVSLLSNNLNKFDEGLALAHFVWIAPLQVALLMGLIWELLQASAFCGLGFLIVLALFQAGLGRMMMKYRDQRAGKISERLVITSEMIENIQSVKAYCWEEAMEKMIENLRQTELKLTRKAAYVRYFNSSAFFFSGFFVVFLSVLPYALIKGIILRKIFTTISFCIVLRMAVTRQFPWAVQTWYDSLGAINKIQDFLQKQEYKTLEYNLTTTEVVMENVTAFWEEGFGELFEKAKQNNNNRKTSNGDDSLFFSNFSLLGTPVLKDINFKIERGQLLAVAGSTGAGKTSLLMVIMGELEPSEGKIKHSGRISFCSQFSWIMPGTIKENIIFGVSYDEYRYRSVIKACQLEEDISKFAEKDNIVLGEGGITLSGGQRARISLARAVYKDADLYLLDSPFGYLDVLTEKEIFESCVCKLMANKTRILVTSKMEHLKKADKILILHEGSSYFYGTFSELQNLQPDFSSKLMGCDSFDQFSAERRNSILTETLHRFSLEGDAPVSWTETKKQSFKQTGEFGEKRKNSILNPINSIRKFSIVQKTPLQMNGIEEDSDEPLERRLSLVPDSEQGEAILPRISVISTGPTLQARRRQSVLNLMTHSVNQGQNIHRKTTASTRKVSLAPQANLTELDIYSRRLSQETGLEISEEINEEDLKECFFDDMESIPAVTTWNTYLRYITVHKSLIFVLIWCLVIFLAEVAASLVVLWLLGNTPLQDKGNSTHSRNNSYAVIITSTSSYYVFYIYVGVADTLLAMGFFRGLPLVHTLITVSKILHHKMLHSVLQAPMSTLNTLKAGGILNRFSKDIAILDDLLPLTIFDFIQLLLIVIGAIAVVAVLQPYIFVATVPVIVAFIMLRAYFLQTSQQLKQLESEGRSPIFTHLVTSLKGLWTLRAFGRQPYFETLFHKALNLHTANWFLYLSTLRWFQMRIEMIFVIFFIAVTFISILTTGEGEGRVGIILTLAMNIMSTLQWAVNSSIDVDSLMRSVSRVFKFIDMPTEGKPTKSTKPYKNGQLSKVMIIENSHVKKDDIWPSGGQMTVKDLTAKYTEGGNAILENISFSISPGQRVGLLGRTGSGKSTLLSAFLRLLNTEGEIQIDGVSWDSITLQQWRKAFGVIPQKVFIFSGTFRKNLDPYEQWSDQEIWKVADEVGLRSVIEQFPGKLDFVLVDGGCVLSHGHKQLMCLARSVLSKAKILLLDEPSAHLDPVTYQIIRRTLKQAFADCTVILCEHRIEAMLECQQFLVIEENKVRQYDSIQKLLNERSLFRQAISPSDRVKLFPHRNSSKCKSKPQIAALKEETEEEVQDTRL

Plasma membrane CFTR intensity, inactive:
CC(C)OC(=O)C1C(=O)CC(C)(O)C(C(=O)OC(C)C)C1c1cccc(O)c1 (stereo not given) 77%, CCOC(=O)c1ccccc1NC(=O)c1ccc(F)cc1 101%, CCOc1ccc(NC(=O)N[C@@H](CCSC)C(=O)OC)cc1 88%, FC(F)(F)c1ccc(-c2noc(CN3CCCN(C4CCCCC4)CC3)n2)cc1 95%, COc1ccc2[nH]cc(CCNC(=O)C3CCCNC3=O)c2c1 (stereo not given) 87%, CC(C)(C)C(=O)NC(=S)NNC(=O)c1ccncc1 94%, O=C(NC(Nc1ccccn1)C(Cl)(Cl)Cl)c1ccccc1 (stereo not given) 84%, COc1cc(CNc2nnnn2C)ccc1OCc1ccc(F)cc1Cl 79%, CC1CCCc2sc3ncn(N)c(=N)c3c21 (stereo not given) 71%, O=C(c1ccco1)N(CCC(c1ccccc1)c1ccco1)Cc1ccco1 (stereo not given) 99%, CC(=O)Nc1nnc(S(N)(=O)=O)s1 87%, COc1ccc(CNC(=O)c2cc3c(=O)n4ccccc4nc3n(Cc3cccnc3)c2=N)cc1 556%, COc1ccc(S(=O)(=O)NC(Cc2cnc[nH]2)C(=O)O)cc1 (stereo not given) 75%, CC(C)Cn1c(=S)[nH]c2cc(C(=O)O)ccc2c1=O 78%, O=C(CCCC(=O)OCC1CCCO1)OCC1CCCO1 (stereo not given) 84%, CC(=O)[C@H]1CC[C@H]2[C@@H]3CCC4=CC(=O)CC[C@]4(C)[C@H]3CC[C@]12C 81%, CC(=O)[C@@]1(O)CC[C@H]2[C@@H]3CCC4=CC(=O)CC[C@]4(C)[C@H]3CC[C@@]21C 88%, N#C/C(=C\c1ccc(O)c(O)c1)C(=O)NCCCc1ccccc1 78%, S=C(NCc1ccccc1)NCc1cccc(CNC(=S)NCc2ccccc2)c1 79%, Cc1cc(-c2nn(-c3ccccc3F)cc2CN2CCCC(O)C2)c(C)s1 (stereo not given) 75%, O=C(/C=C/c1ccccc1)NCC1(c2ccccc2)CCOCC1 87%, COc1cc(CNCc2ccc(OC)c(OC)c2OC)cc(OC)c1 85%, O=C(CCCCC(=O)NC1CCCC1)NC1CCCC1 90%, CCc1cccc2c1NC1(CCCC1)CC2C (stereo not given) 74%, COc1ccc2c(CC(=O)NCC3CCC(C(=O)O)CC3)cc(=O)oc2c1 (stereo not given) 92%, CC12CCCCN1CCCc1c2[nH]c2ccccc12 (stereo not given) 104%, COc1ccc2c3c([nH]c2c1)C1(NCC3)C(=O)Nc2ccccc21 (stereo not given) 85%, COc1ccc2c(c1)c(=O)oc1cc3occ(C(C)(C)C)c3cc12 92%, O=C(NNC(=O)c1cccs1)c1ccco1 93%, O=C(NCc1ccc2c(c1)OCO2)c1ccc2c(c1)OCCO2 80%, CCN(CC)CCCNC(=O)C1c2ccccc2Oc2ccccc21 84%, CCCCOc1cc(C(=O)NCCN(CC)CC)c2ccccc2n1 105% and 91%, O=C(O)CCCN1C(=O)NC2NC(=O)NC21 (stereo not given) 91%, CCOCc1cc(C)[nH]c(=O)c1C#N 80%, COc1ccc(/C=C\c2cc(OC)c(OC)cc2CC[N+](C)(C)C)cc1OC 81%, COc1cc2ccc(=O)oc2c(O)c1OCC=C(C)C 86%, COc1cccc(CC2CC(=O)N(c3ccc4c(C)cc(=O)oc4c3)C2=O)c1 (stereo not given) 77%, O=C(/C=C/c1ccco1)NCc1ccc2c(c1)OCO2 79%, CC(=O)NC(Cc1ccccc1)C(=O)OCC(=O)c1ccccc1 (stereo not given) 77%, CC1(C)Cc2ccccc2-c2n[nH]c(=S)n21 93%, Cn1c2[n+](c3ccc(Cl)cc3c1=O)Cc1ccccc1-2 78%, Cc1cc(/C=N/O)c(C)n1-c1ccc(Br)cc1 78%, CN1C(=O)C(O)(CC(=O)c2ccccc2O)c2cc(Br)ccc21 (stereo not given) 159%, O=C(OCC1CCCN2CCCCC12)c1ccc2c(c1)OCO2 (stereo not given) 85%, CC1=C/C(=N\N=C2/NC(=O)C(CC(=O)Nc3ccccc3F)S2)CC(C)(C)C1 (stereo not given) 65%, O=C(Cc1ccccc1)NNC(=O)Cc1ccccc1 74%, CC1(C)CC(c2csc(N)n2)CCO1 (stereo not given) 90%, CC(=O)NC(CC(C)C)C(=O)NC(Cc1ccccc1)C(N)=O (stereo not drawn) (Ac-Leu-Phe-NH2; configuration not given here) 91%

Plasma membrane CFTR intensity, active:
CC(=O)N=c1sc(S(N)(=O)=O)nn1C 125%, CC(=O)SC1CC2=CC(=O)CCC2(C)C2CCC3(C)C(CCC34CCC(=O)O4)C12 (stereo not given) 177%, N#C/C(=C/c1ccccc1)C(=O)NCc1ccccc1 124%, O=C1OC(=O)C2C1[C@@H]1CC[C@H]2O1 (stereo not given in full) 120%, CC1=CC(C)(C)N2C(=O)C3(NCCc4c3[nH]c3ccccc43)c3cc(C)cc1c32 (stereo not given) 108%, CCN(CC)CCNc1ccc(CO)c2sc3ccccc3c(=O)c12 207%, CO[C@H]1C=CO[C@@]2(C)Oc3c(C)c(O)c4c(O)c(c(/C=N/N5CCN(C)CC5)c(O)c4c3C2=O)NC(=O)C(C)=CC=C[C@H](C)[C@H](O)[C@@H](C)[C@@H](O)[C@@H](C)[C@H](OC(C)=O)[C@@H]1C 113%

Total CFTR intensity, 92%:
COc1cc2ccc(=O)oc2c(O)c1OCC=C(C)C, CC1(C)CC(c2csc(N)n2)CCO1 (stereo not given)

Total CFTR intensity, 95%:
O=C(O)CCCN1C(=O)NC2NC(=O)NC21 (stereo not given)

Total CFTR intensity, 71%:
CC1CCCc2sc3ncn(N)c(=N)c3c21 (stereo not given)

Total CFTR intensity, 88%:
CCOc1ccc(NC(=O)N[C@@H](CCSC)C(=O)OC)cc1, COc1ccc2c(c1)c(=O)oc1cc3occ(C(C)(C)C)c3cc12

Total CFTR intensity, 561%:
COc1ccc(CNC(=O)c2cc3c(=O)n4ccccc4nc3n(Cc3cccnc3)c2=N)cc1

Total CFTR intensity, 84%:
O=C(CCCC(=O)OCC1CCCO1)OCC1CCCO1 (stereo not given), O=C(/C=C/c1ccccc1)NCC1(c2ccccc2)CCOCC1

Total CFTR intensity, 103%:
CCOC(=O)c1ccccc1NC(=O)c1ccc(F)cc1

Total CFTR intensity, 78%:
CC(C)OC(=O)C1C(=O)CC(C)(O)C(C(=O)OC(C)C)C1c1cccc(O)c1 (stereo not given), COc1cc(CNc2nnnn2C)ccc1OCc1ccc(F)cc1Cl, CC(=O)NC(Cc1ccccc1)C(=O)OCC(=O)c1ccccc1 (stereo not given)

Total CFTR intensity, 190%:
CN1C(=O)C(O)(CC(=O)c2ccccc2O)c2cc(Br)ccc21 (stereo not given)

Total CFTR intensity, 100%:
FC(F)(F)c1ccc(-c2noc(CN3CCCN(C4CCCCC4)CC3)n2)cc1, CC12CCCCN1CCCc1c2[nH]c2ccccc12 (stereo not given)

Total CFTR intensity, 80%:
O=C(NCc1ccc2c(c1)OCO2)c1ccc2c(c1)OCCO2

Total CFTR intensity, 101%:
O=C(c1ccco1)N(CCC(c1ccccc1)c1ccco1)Cc1ccco1 (stereo not given)

Total CFTR intensity, 90%:
CC(C)(C)C(=O)NC(=S)NNC(=O)c1ccncc1, O=C(CCCCC(=O)NC1CCCC1)NC1CCCC1, O=C(NNC(=O)c1cccs1)c1ccco1

Total CFTR intensity, 125%:
N#C/C(=C/c1ccccc1)C(=O)NCc1ccccc1

Total CFTR intensity, 83%:
N#C/C(=C\c1ccc(O)c(O)c1)C(=O)NCCCc1ccccc1, CCOCc1cc(C)[nH]c(=O)c1C#N, COc1cccc(CC2CC(=O)N(c3ccc4c(C)cc(=O)oc4c3)C2=O)c1 (stereo not given)

Total CFTR intensity, 89%:
CC(=O)Nc1nnc(S(N)(=O)=O)s1, CC(=O)[C@@]1(O)CC[C@H]2[C@@H]3CCC4=CC(=O)CC[C@]4(C)[C@H]3CC[C@@]21C, CCc1cccc2c1NC1(CCCC1)CC2C (stereo not given)

Total CFTR intensity, 85%:
COc1ccc2[nH]cc(CCNC(=O)C3CCCNC3=O)c2c1 (stereo not given), O=C(NC(Nc1ccccn1)C(Cl)(Cl)Cl)c1ccccc1 (stereo not given), CC(=O)[C@H]1CC[C@H]2[C@@H]3CCC4=CC(=O)CC[C@]4(C)[C@H]3CC[C@]12C, CCN(CC)CCCNC(=O)C1c2ccccc2Oc2ccccc21, Cn1c2[n+](c3ccc(Cl)cc3c1=O)Cc1ccccc1-2

Total CFTR intensity, 233%:
CC(=O)SC1CC2=CC(=O)CCC2(C)C2CCC3(C)C(CCC34CCC(=O)O4)C12 (stereo not given)

Total CFTR intensity, 97%:
CC1(C)Cc2ccccc2-c2n[nH]c(=S)n21

Total CFTR intensity, 144%:
CC(=O)N=c1sc(S(N)(=O)=O)nn1C

Total CFTR intensity, 238%:
CCN(CC)CCNc1ccc(CO)c2sc3ccccc3c(=O)c12

Total CFTR intensity, 129%:
CC1=CC(C)(C)N2C(=O)C3(NCCc4c3[nH]c3ccccc43)c3cc(C)cc1c32 (stereo not given)

Total CFTR intensity, 81%:
CC(C)Cn1c(=S)[nH]c2cc(C(=O)O)ccc2c1=O, S=C(NCc1ccccc1)NCc1cccc(CNC(=S)NCc2ccccc2)c1, COc1ccc2c3c([nH]c2c1)C1(NCC3)C(=O)Nc2ccccc21 (stereo not given), O=C(OCC1CCCN2CCCCC12)c1ccc2c(c1)OCO2 (stereo not given)

Total CFTR intensity, 65%:
CC1=C/C(=N\N=C2/NC(=O)C(CC(=O)Nc3ccccc3F)S2)CC(C)(C)C1 (stereo not given)

Total CFTR intensity, 77%:
O=C(/C=C/c1ccco1)NCc1ccc2c(c1)OCO2, O=C(Cc1ccccc1)NNC(=O)Cc1ccccc1

Total CFTR intensity, 133%:
O=C1OC(=O)C2C1[C@@H]1CC[C@H]2O1 (stereo not given in full)

Total CFTR intensity, 109% and 93%:
CCCCOc1cc(C(=O)NCCN(CC)CC)c2ccccc2n1

Total CFTR intensity, 76%:
Cc1cc(-c2nn(-c3ccccc3F)cc2CN2CCCC(O)C2)c(C)s1 (stereo not given)

Total CFTR intensity, 82%:
COc1ccc(S(=O)(=O)NC(Cc2cnc[nH]2)C(=O)O)cc1 (stereo not given), COc1ccc(/C=C\c2cc(OC)c(OC)cc2CC[N+](C)(C)C)cc1OC, Cc1cc(/C=N/O)c(C)n1-c1ccc(Br)cc1

Total CFTR intensity, 79%:
COc1cc(CNCc2ccc(OC)c(OC)c2OC)cc(OC)c1

Total CFTR intensity, 137%:
CO[C@H]1C=CO[C@@]2(C)Oc3c(C)c(O)c4c(O)c(c(/C=N/N5CCN(C)CC5)c(O)c4c3C2=O)NC(=O)C(C)=CC=C[C@H](C)[C@H](O)[C@@H](C)[C@@H](O)[C@@H](C)[C@H](OC(C)=O)[C@@H]1C

Total CFTR intensity, 94%:
COc1ccc2c(CC(=O)NCC3CCC(C(=O)O)CC3)cc(=O)oc2c1 (stereo not given), CC(=O)NC(CC(C)C)C(=O)NC(Cc1ccccc1)C(N)=O (stereo not drawn) (Ac-Leu-Phe-NH2; configuration not given here)
